# Source: PubChem BioAssay
# NS1 function inh: influenza NS1 inhibition. Potency, µM (titrated, usually from 46.1 µM), for inactives: top-dose activity, positive = more growth. 0.4% of 270,000 active. AID 2326; calls by dose curve; further: actives are rising curves; nearly all actives have a fitted effect of over 50% in size
#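 Growth recovery, yeast-based: influenza A NS1 expressed in S. cerevisiae causes slow growth, and suppressors are detected by OD600. The parent strain without NS1 is used as positive control.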
# RE007 growth inh: less growth of the S. pombe RE007 Vpr strain. S. pombe RE007 Vpr strain, BacTiter-Glo ATP luminescence, 24 h. Potency, µM (doses to about 92.2 µM), inactives show at the top dose activity change, negative = less growth, usual class: inhibitors. 0.21% of 360,000 active; active means well fitted falling curve with a large enough effect; inconclusive means small, poorly fitted or top-dose-only effect; inactive means no such curve, though single readings can be large or run the other way; further: on the % scale 0 is the no-effect control and ±100 the full control effect; nearly all actives have a fitted effect of over 50% in size
#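 Fission yeast RE007 carrying one integrated HIV-1 vpr copy, seeded at OD 0.01 in PMG+AL medium with 23 nL pinned compound. Grown 24 h at 30 degrees; viability read by BacTiter-Glo luminescence after 5 min.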
# LmPK inhibitor: LmPK (Leishmania mexicana) enzyme inhibition. purified LmPK, Kinase-Glo ATP luminescence, 1 h. 0.37% of 290,000 active. Potency, µM (highest dose often 57.5 µM), for inactives: at the highest dose activity change, negative = inhibition, usual class: inhibitors. AID 1721. Q27686; further: on the % scale 0 is the no-effect control and ±100 the full control effect
# Target sequence (Q27686 whole entry, looked up): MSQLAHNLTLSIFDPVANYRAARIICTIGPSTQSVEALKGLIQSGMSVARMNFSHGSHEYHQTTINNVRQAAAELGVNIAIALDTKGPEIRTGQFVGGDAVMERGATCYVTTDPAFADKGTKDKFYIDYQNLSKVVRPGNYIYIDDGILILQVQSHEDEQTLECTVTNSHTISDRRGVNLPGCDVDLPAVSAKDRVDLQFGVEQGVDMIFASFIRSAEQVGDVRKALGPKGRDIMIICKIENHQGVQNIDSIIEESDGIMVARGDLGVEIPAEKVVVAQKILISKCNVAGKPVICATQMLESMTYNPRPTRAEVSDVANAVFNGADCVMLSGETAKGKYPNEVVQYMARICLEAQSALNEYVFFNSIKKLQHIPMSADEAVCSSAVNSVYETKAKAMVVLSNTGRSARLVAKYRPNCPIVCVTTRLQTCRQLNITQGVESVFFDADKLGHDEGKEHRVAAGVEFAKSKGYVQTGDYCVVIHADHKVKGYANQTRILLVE
#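 0.1 nM LmPK, 0.5 mM PEP, 0.1 mM ADP; 50 mM imidazole pH 7.2, 7 mM MgCl2, 50 mM KCl; 1 h RT. Kinase-Glo luminescence readout, normalized to no-enzyme (full inhibition) and uninhibited wells.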
# TbPYK inhibitor: blocks Trypanosoma brucei pyruvate kinase | Q57TT1 | TbPYK enzyme, Kinase-Glo Plus ATP luminescence, 45 min | Potency, µM (doses to about 76.8 µM), for inactives: top-dose activity, negative = inhibition, most hits filed as inhibitors | 0.12% of 410,000 active; further: on the % scale 0 is the no-effect control and ±100 the full control effect; nearly all actives have a fitted effect of over 50% in size
#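 ADP (130 uM final) triggers the TbPYK reaction after compound addition; incubation is 45 min at room temperature. Kinase-Glo Plus is then added and luminescence imaged. Normalized data are fitted to concentration-effect curves.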
# * = called active by the depositor; ? = inconclusive; . = not tested or not shown; [ ] = another dose, or the depositor's remark. A selection: hits, their analogues and other compounds. The true share with any hit is near 0.77%. Unless noted, the call rests on the fitted dose curve; in most records, active means well fitted curve in the direction sought with a large enough effect; inconclusive means small, poorly fitted or top-dose-only effect, or another doubt; inactive means no such curve, though single readings can be large; an effect the other way counts as inactive or inconclusive. Potency means the concentration at half of the fitted maximal effect.
SMILES,NS1 function inh,RE007 growth inh,LmPK inhibitor,TbPYK inhibitor
N#CC(C#N)=CNCCN1CCN(C=C(C#N)C#N)CC1,3%,.,.,.
CC(/C=N/NC(=O)c1ccccn1)=C\c1ccco1,-7%,-16%,25µM*,-5%
CC(C)C[C@H](N)c1nnc(SCc2ccc(Cl)cc2)o1,3%,-9%,-5%,-2%
CC(=O)Nc1ccc2sn(-c3ccccc3)c(=O)c2c1,.,5%,.,?
Cc1cc(C)c(NC(=O)CCS(=O)(=O)c2cc3c(cc2Cl)NC(=O)CO3)c(C)c1,.,.,.,-16%
c1ccc(Cn2c(SCc3nc4ccccc4s3)nnc2-c2ccco2)cc1,-38%,-13%,4%,28µM*
Cc1ccccc1NC(=O)c1c(C)oc2ccc(O)c(CN3CCCCCC3)c12,.,.,.,-1%
CCOc1ccc(NC(=O)c2ccccn2)cc1,-4%,?,13µM*,-12%
Cn1cccc1C(=O)OCc1csc(-c2ccccc2)n1,-59%,-29%,14µM*,-7%
O=C(O)C(Cc1cc(I)c(O)c(I)c1)c1ccccc1 (stereo unspecified),.,.,.,1%
COc1cc(OC)cc(-n2c(=O)c3ccccc3n(CC(=O)NCCc3ccc(OC)c(OC)c3)c2=O)c1,.,.,.,4%
CCCn1cc(S(=O)(=O)c2ccccc2)c(=O)c2cc(F)c(N3CCCCCC3)cc21,.,.,.,-8%
COc1cccc(Nc2sc(C(=O)c3ccc(F)cc3)c(N)c2C(=O)NCc2ccc(C)cc2)c1,.,.,.,10%
Cc1cccc(-c2cc3c(nn2)-c2ccccc2C3=O)c1,-63%,?,7.1µM*,-20%
Cc1ccc(-n2nnc(-c3nccs3)n2)cc1,-9%,?,14µM*,?
NC(=O)COC(=O)c1ccc(Cl)c(S(=O)(=O)N(Cc2ccccc2)c2ccc(Cl)cc2)c1,20%,4%,0%,-1%
Nc1cc2sc(-c3ccc(C(=O)O)cc3)nc2cc1Cl,1%,?,16µM*,?
O=C1CC(N2CCCN(C3CC(=O)N(c4ccc(F)cc4)C3=O)CC2)C(=O)N1c1ccc(F)cc1 (stereo unspecified),-139%,4.5µM*,-1%,-9%
Cc1occc1C(=O)N/N=C/c1cnn(C)c1C,20%,1%,16µM*,-16%
C/C(=N\Nc1ncc(Cl)cc1Cl)c1ccccn1,.,22µM*,?,-20%
O=C(CNC(=O)c1ccccc1)NC1(C(=O)NC2CCCC2)CCCCC1,-3%,18%[3.69 µM],-2%,.
Clc1ccc2[nH]c3c(c2c1)CCc1cn[nH]c1-3,-72%,35µM*,2%,-5%
CN=c1scc(C)n1/N=C/c1ccc2c(c1)OCO2,-4%,?,16µM*,2%
COc1ccc([N+](=O)[O-])c(C=CC(=O)c2ccccn2)c1,.,-23%,.,-2%
O=C(N/N=C1\CCc2ccccc21)c1ccccc1O,-2%,-5%,13µM*,-10%
SMILES,NS1 function inh,RE007 growth inh,LmPK inhibitor,TbPYK inhibitor
CC1(C)Cc2ccccc2-c2n[nH]c(=S)n21,5%,7%,7.1µM*,2.8µM*
COc1ccccc1Nc1nn2c(=O)c3ccc(C(=O)NC4CCC(C)CC4)cc3nc2s1 (stereo unspecified),.,.,.,3%
COC(=O)c1sccc1NC(=O)c1c(Cl)cnn1C,-11%,-4%,-7%,0%
CCOc1ccc(NC(=O)c2cnc(N3CCCC3)nc2C)cc1,.,.,.,5%
COc1ccc(OCc2cccc(C(=O)O)c2)cc1,-53%,-18%,16µM*,-19%
COc1cccc(CNC(=O)N[C@@H](CC(C)C)C(=O)O)c1,8%,-14%,2%,-5%
CC(C)Nc1ccc(-c2nc(-c3ccncc3)no2)cc1[N+](=O)[O-],.,.,.,1%
Cc1ccc2[nH]cc(C(c3ccccc3)c3cccs3)c2c1 (stereo unspecified),.,.,.,-10%
CCCCCCC(=O)N(O)C1CC(=O)N(c2ccc(F)cc2)C1=O (stereo unspecified),-84%,6.3µM*,1%,?
O=C(/C=C/Nc1cccc(O)c1)c1ccccc1,-70%,1%,14µM*,-12%
OC[C@@H](O)CNc1ncnc2ccccc12,-7%,.,.,.
COC(=O)CN1C(=S)N(c2ccc(Cl)cc2)C(=O)C1CC(=O)Nc1ccc(Cl)cc1 (stereo unspecified),-5%,26%,0%,-13%
CC(OC(=O)c1c2c(nc3ccccc13)/C(=C\c1ccc3c(c1)OCO3)CCC2)C(=O)Nc1ccc(S(N)(=O)=O)cc1 (stereo unspecified),11µM*,.,-5%,-1%
CN(C)c1ccc(N/C=C/C(=O)c2ccc(F)cc2)cc1,5%,-19%,14µM*,?
Cc1ccc(-c2n[nH]c(=S)n2/N=C/c2ccc(C)o2)cc1,20%,7%,-13%,2.5µM*
CCOc1ccc(OCC)c(NC(=O)c2nnn(CC(=O)Nc3ccc(C)cc3C)c2N)c1,.,.,.,1%
O=C(CSc1cccc[n+]1[O-])c1cc(Cl)ccc1Cl,.,5µM*,0%,2%
Cc1cccc(NC(=O)c2cc3ccccc3oc2=O)c1,0%,0%,-10%,0%
COc1ccc(NC(=O)/C(Cl)=C(/Cl)S(=O)Cc2ccc(Cl)cc2)cn1 (stereo unspecified),.,4.5µM*,-5%,17%
CCc1ccc(/C=N/NC(=O)c2ccccn2)cc1,-8%,-27%,13µM*,-27%
CC(=O)c1cccc(NC(=O)C2CCN(S(=O)(=O)c3ccc4c(c3)CCCN4C(C)=O)CC2)c1,.,.,.,1%
CC(C)(O)C1Cc2cc(/C=C/C(=O)O)c(O)cc2O1 (stereo unspecified),1%,?,28µM*,?
Cc1ccc(Sc2ccc(N3CCCC(C(=O)Nc4ccc(F)c(Cl)c4)C3)nn2)cc1 (stereo unspecified),.,.,.,0%
COc1ccc2nc(-c3ccccn3)[nH]c2c1,-1%,-9%,?,-19%
Cc1ccc(CCNC(=O)C2CCCN(C(=O)c3cc4sccc4n3C)C2)cc1 (stereo unspecified),-8%,6%,1%,8.9µM*
SMILES,NS1 function inh,RE007 growth inh,LmPK inhibitor,TbPYK inhibitor
O=C(O)c1ccc(N/N=C/c2ccc(C(F)(F)F)cc2)cc1,.,35µM*,1%,-11%
CC1=C(C(=O)Nc2ccc(C)cc2C)C(c2ccccc2C)n2ncnc2N1 (stereo unspecified),.,.,.,4%
Cc1ccc(S(=O)(=O)/N=C2\C=C(Nc3ccc(O)cc3)C(=O)c3ccccc32)cc1,.,-25%,.,-26%
C[C@@H]1[C@@H](C)N1C[C@H](O)Cn1ccnc1[N+](=O)[O-] (stereo partly specified),3%,.,.,.
C/C(=N\NC(=O)c1ccc2c(c1)OCCO2)c1ccccc1,-1%,7%,11µM*,?
Cc1ccc(C=C2C(=O)c3ccccc3C2=O)s1,-50%,?,13µM*,-28%
CNS(=O)(=O)c1cc(N(C)S(=O)(=O)c2ccc(C)cc2)c(C)cc1C,1%,3%,4%,-6%
O=C(O)CSC1CC(=O)N(c2ccc(Cl)c(Cl)c2)C1=O (stereo unspecified),-23%,11µM*,1%,7%
COc1ccc2[nH]c3c(=O)n(CCCCC(=O)NCCN4CCCC4)c(=S)[nH]c3c2c1,0%,-5%,7.1µM*,6.3µM*
